The panel holds about 79,000 compounds, 15% with a hit somewhere; the sample as a whole holds those more often. No stated cut-off is given here; in the data, active means growth inhibition above about 70%; inactive means the rest.
Experiments:
[1] = NCI Yeast Anticancer Drug Screen. Data for the rad50 strain (AID 155);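 further: 0% = growth of vehicle-only cultures of the same strain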; settings: S. cerevisiae rad50 strain growth inhibition, active compounds read high; at 50.0 µM unless noted
Summary of the method: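 Yeast carrying a defined DNA repair defect were exposed to test compounds, and growth was compared with vehicle-treated controls to give percent inhibition.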

[2] = NCI Yeast Anticancer Drug Screen. Data for the mec2-1 strain (AID 157); settings: S. cerevisiae mec2-1 strain, active compounds read high; at 50.0 µM unless noted
Summary of the method: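 mec2-1 yeast strain, carrying an alteration in DNA damage repair or cell cycle control, was exposed to compounds; growth inhibition was measured relative to vehicle-treated controls.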

[3] = NCI Yeast Anticancer Drug Screen. Data for the sgs1 mgt1 strain (AID 161);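 further: 0% = growth of cultures given vehicle only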; settings: S. cerevisiae sgs1 mgt1 strain, active compounds read high; at 50.0 µM unless noted
Summary of the method: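 Growth of a repair-deficient yeast mutant was monitored after compound treatment and expressed as inhibition relative to vehicle-treated cultures.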

[4] = NCI Yeast Anticancer Drug Screen. Data for the cln2 rad14 strain (AID 165);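 further: 0% = growth equal to vehicle treated cultures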; settings: S. cerevisiae cln2 rad14 strain, active compounds read high; at 50.0 µM unless noted
Summary of the method: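 Yeast carrying cln2 and rad14 alterations (cell cycle control and DNA damage repair) were exposed to compounds. Growth inhibition was measured against vehicle-treated controls.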

[5] = NCI Yeast Anticancer Drug Screen. Data for the bub3 strain (AID 167); settings: S. cerevisiae bub3 mutant strain, active compounds read high; at 50.0 µM unless noted
Summary of the method: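 Compounds were applied to a genetically altered yeast strain carrying a cell-cycle control defect. Growth inhibition was scored against vehicle-treated controls.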

[6] = NCI Yeast Anticancer Drug Screen. Data for the mlh1 rad18 strain (AID 175); settings: S. cerevisiae mlh1 rad18 strain growth inhibition, active compounds read high; at 50.0 µM unless noted
Summary of the method: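 Growth inhibition of the yeast strain was measured after compound exposure and expressed relative to vehicle-treated controls. The strain carries defined defects in DNA damage repair.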

Measured: growth inhibition

Cc1ccc(S(=O)(=O)CBr)cc1
inactive: [1] 5.35% | [2] 14% | [3] 6.9% | [4] 3.3% | [5] 4.6% | [6] 5.2%

O=c1[nH]cc(Br)c(=O)[nH]1
inactive: [1] 28.8% | [2] 19.7% | [3] 13.7% | [4] 9.3% | [5] 21.9% | [6] 37%

C=CCCC(CCC=C)(C(=O)O)C(=O)O
inactive: [1] -7.1% | [2] -9.7% | [3] -16.7% | [4] 6.65% | [5] -20.9% | [6] -36.8%

CC1(c2nc3ccccc3[nH]2)CCC(C(N)=O)C(C)(C)O1 (stereo unspecified)
inactive: [1] 1.5% | [2] -13.2% | [3] -19.8% | [4] -2.55% | [5] -16.9% | [6] -10.6%

O=C(O)CCNc1ccc(Cl)cc1[N+](=O)[O-]
inactive: [1] 25.8% | [2] 26.8% | [3] 30.4% | [4] 16.1% | [5] 34.9% | [6] 25.8%

CCOc1ccc(F)cc1
inactive: [1] 10.7% | [2] -13.5% | [3] 16.5% | [4] 22.6% | [5] 6.3% | [6] 25.9%

CCOC(=O)c1c(SCc2ccccc2)nc2c3ccccc3ccn12
inactive: [1] -18.2% | [2] -18.6% | [3] -29.9% | [4] -1.15% | [5] -20.9% | [6] -57.5%

Cc1ccc(N2C(=O)C3CSCN3C2=O)cc1 (stereo unspecified)
inactive: [1] 31.2% | [2] 19.8% | [3] 6.85% | [4] 4.9% | [5] 9% | [6] 6.25%

O=C1/C(=C\c2ccccc2)Sc2cc[nH]c21
inactive: [1] 13.5% | [2] 1.3% | [3] 4.5% | [4] -1.95% | [5] -1.85% | [6] 17.2%

COc1ccccc1OC(=O)Nc1ccc(S(=O)(=O)NC2CCCCC2)cc1
inactive: [1] 12.1% | [2] -10.8% | [3] 0% | [4] 2.25% | [5] -5.95% | [6] -2.2%

CC(C)=CC(=O)O
inactive: [1] 3.2% | [2] -3.3% | [3] -9.3% | [4] 20.3% | [5] 2.1% | [6] 7.9%

Nn1c(CCCl)nc2c(Br)cc(Br)cc2c1=O
inactive: [1] 13.8% | [2] 2.9% | [3] -2.45% | [4] 3.25% | [5] 12.6% | [6] 8.5%

NC(N)=NC(N)=Nc1ccc(S(=O)(=O)O)cc1
inactive: [1] -4.7% | [2] -26.9% | [3] -47% | [4] -22.7% | [5] -29.6% | [6] -11.8%

Cc1nc(-c2ccc(Cl)cc2)cn2c1nc1ccccc12
inactive: [1] -5.5% | [2] -0.1% | [3] 8.2% | [4] -15.1% | [5] 47.5% | [6] -10.3%

CC1=CCC(C(C)C)C2CC(C)(O)CCC12 (stereo unspecified)
inactive: [1] -3.1% | [2] -1.8% | [3] 7.15% | [4] -24.9% | [5] -4.35% | [6] 0.95%

Nc1nc2c(ncn2-c2ccc(Br)cc2)c(=O)[nH]1
inactive: [1] 15.2% | [2] -1.6% | [3] 20.9% | [4] 32.1% | [5] -4.8% | [6] 59.8%

COc1cc(CC(=O)O)ccc1OC(C)=O
inactive: [1] 4.15% | [2] 2.65% | [3] -16.8% | [4] -25.1% | [5] 1.25% | [6] -5.75%

S=C(c1ccccc1)c1cccc2ccccc12
inactive: [1] 57% | [2] 15.1% | [3] 58% | [4] 2.8% | [5] -3.55% | [6] 36.9%

CCCNC(=O)Cn1c(-c2ccccc2)cc2ccccc21
inactive: [1] 13.4% | [2] 5.5% | [3] 16.7% | [4] 18.4% | [5] 27.9% | [6] -52.8%

NC(N)=NS(=O)(=O)c1ccc(NCc2c3ccccc3nc3ccccc23)cc1
inactive: [1] 41.2% | [2] 26.9% | [3] 38.4% | [4] 6.75% | [5] 46.5% | [6] 38.1%

CCCC(C)C(=O)OC(CC)CC (stereo unspecified)
inactive: [1] 31.4% | [2] 1.55% | [3] 13.1% | [4] -18.2% | [5] 5.65% | [6] 11.4%

Reference: PubChem BioAssay (NCI)
